Out of some 1,500 compounds screened, about 460 (31%) were called active.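 How the source made its calls: active means viability at or below 80% at any tested concentration, marking the compound as toxic; inactive means the rest.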 Not all results are given here. Where a call stands in place of a potency, no number is given. Potency and affinity values are given separately.
Assay: THP-1 cell cytotoxicity, dose response, cytotoxicity control for Vif-APOBEC3G degradation inhibitor project, THP-1 cells (AID 1117359)
Conditions: THP-1 viability, CellTiter-Glo luminescence, 72 h; series mostly up to 40 µM

| SMILES | outcome |
| --- | --- |
| CC1(OC(=O)CCc2ccccc2)C(=O)C=C2C=C(c3ccsc3)OC=C2C1=O (stereo not given) | inactive |
| CCOC(=O)C1(Cc2ccc(OC)cc2)CCN(C(=O)Cc2cccnc2)CC1 | inactive |
| CCOc1ccc(-n2c(SCC(=O)Nc3cc(C)on3)nnc2-c2c[nH]c3ccccc23)cc1 | inactive |
| O=C(CC(=O)NN=Cc1ccc2c(c1)CCC2)NN=Cc1ccc2c(c1)CCC2 | inactive |
| COc1cc2ccccc2nn1 | inactive |
| C/C(=N\NC(=O)c1ccc(NS(=O)(=O)c2cccs2)cc1)c1ccccc1 | inactive |
| CCN1CCN(C(=O)C2COc3ccccc3O2)CC1 (stereo not given) | inactive |
| O=C(COC(=O)c1ccc(NS(=O)(=O)c2cccs2)cc1)NCc1ccco1 | inactive |
| O=C(O)CCc1ccc(-c2cccs2)n1-c1ccc(C(=O)O)cc1 | inactive |
| O=C(c1ccc(=O)oc1)N1CCCc2ccccc21 | inactive |
| O=C(Cc1ccccn1)c1ccncc1 | inactive |
| Cc1cc(O)ccc1-c1cnc2ccccc2n1 | inactive |
| Cc1cc(/C=C2\SC(=S)NC2=O)c(C)n1-c1ccc(O)cc1 | inactive |
| O=C(NCC1CCCO1)c1cc2ccccc2oc1=O (stereo not given) | inactive |
| NS(=O)(=O)c1ccc(CCNC(=O)CCS(=O)(=O)c2ccc(Br)cc2)cc1 | inactive |
| CC(OC(=O)/C=C/c1ccco1)C(=O)NC1CCCCC1 (stereo not given) | inactive |
| CC(=O)Nc1ccc(NC(=O)C(C)OC(=O)CCc2c[nH]c3ccccc23)cc1 (stereo not given) | inactive |
| O=c1ccc2c(-c3ccccc3S(=O)(=O)O)c3ccc(O)c(O)c3oc-2c1O | inactive |
| CCOc1ccccc1C(O)C1=CC(=O)c2ccccc2C1=O (stereo not given) | inactive |
| CCOc1cccc(C(=O)Nc2ccccc2OC(F)F)c1 | inactive |
| CC(=O)Nc1nnc(SCC(=O)N2CCCc3ccccc32)s1 | inactive |
| O=C(Nc1ccc(F)c(Cl)c1)c1cccnc1 | inactive |

| SMILES | outcome |
| --- | --- |
| Clc1ccc2c(c1)nc1n2CCCC1 | inactive |
| FC(F)Oc1ccccc1NC(=S)Nc1cccnc1 | inactive |
| CN(C)c1nc(N)nc(CSc2nc3c(c(=O)n(C)c(=O)n3C)n2Cc2ccccc2F)n1 | inactive |
| CCS(=O)(=O)c1ccc2oc(Nc3cccc(OC)c3)nc2c1 | inactive |
| CC(C)(C)c1nnc(NC(=O)c2ccc(Cl)nc2)s1 | inactive |
| CC1CCN(S(=O)(=O)c2ccc(C(=O)NCc3ccc4c(c3)OCO4)cc2)CC1 | inactive |
| Cc1cccc(N/N=C/c2ccc(O)c(O)c2O)c1 | inactive |
| CCn1c(C)nc2cc(C(=O)N/N=C/c3ccc(O)c(O)c3O)ccc21 | inactive |
| Cc1cc(C)c2c(c1)[C@@H]1C=CC[C@@H]1[C@H](c1ccc(S(=O)(=O)N3CCOCC3)cc1)N2 | inactive |
| Cc1oc(-c2ccccc2)nc1C(=O)OCC(=O)NCc1ccc(F)cc1 | inactive |
| CCC1(C(N)=O)CC2C=CC1C2 (stereo not given) | inactive |
| Cc1ccc(NC(=O)CCCCCC2NC(=O)NC2C)cc1 (stereo not given) | inactive |
| O=C(CN1C(=O)c2ccccc2C1=O)NCC(=O)OCC(=O)c1cccc([N+](=O)[O-])c1 | inactive |
| C=C(C)C(=O)Nc1ccc2c(c1)OCCOCCOCCO2 | inactive |
| O=C(O)CCc1ccc(S(=O)(=O)Nc2cc(C(F)(F)F)ccc2N2CCCC2)cc1 | inactive |
| CCCCNC(=O)CN1C(=O)CSc2ccc(S(=O)(=O)N3CCOCC3)cc21 | inactive |
| CCNC(=S)Nc1ccc(N(c2ccccc2)C(C)C)cc1 | inactive |
| CCCC(=O)NNC(=O)Nc1ccccc1 | inactive |
| Cc1c(Cl)cccc1NC(=O)CC(Cc1ccccc1)C(=O)O (stereo not given) | inactive |
| CCN(CC)c1ccc(NC(=O)c2c(C)noc2C)cc1 | inactive |
| CSc1nc(N2CCOCC2)c2c3c(sc2n1)CCC3 | inactive |
| Cc1nn(CC(=O)Nc2ccccn2)c(C)c1Br | inactive |

| SMILES | outcome |
| --- | --- |
| CC(=O)c1ccc(N2CCN(C(=O)c3ccc4c(c3)OCO4)CC2)cc1 | inactive |
| CC(C)(CS(=O)(=O)[O-])NC(=O)CC[N+](C)(C)CCO | inactive |
| CCOc1cc(N2CCOCC2)c(OCC)cc1NC(=O)CSc1ncn[nH]1 | inactive |
| CCOc1ccc(S(=O)(=O)N2CC(=O)Nc3ccccc32)cc1C#N | inactive |
| O=C(N/N=C/C=C/c1ccco1)c1cccs1 | inactive |
| O=C(CSc1nc2cc([N+](=O)[O-])ccc2n1-c1ccccc1)NCc1ccc2c(c1)OCO2 | inactive |
| COCCCN1C(=O)N(c2ccc(F)cc2)C(=O)C1CC(=O)Nc1ccc(OC)cc1 (stereo not given) | inactive |
| Cc1ccc(S(=O)(=O)OCC(=O)Nc2ccc(C(=O)O)c(O)c2)cc1 | inactive |
| CC(C)CCN1CCN(Cc2cccn2-c2cccnc2)CC1CCO (stereo not given) | inactive |
| NS(=O)(=O)c1ccc(NC(=O)COC(=O)c2cc(Cl)ccc2[N+](=O)[O-])cc1 | inactive |
| Cc1cc(NC(=O)C2CCCC2)n(-c2nc3ccccc3[nH]2)n1 | inactive |
| CCN(c1ccc(NC(=O)COC(=O)c2ccc([N+](=O)[O-])o2)cc1)C(C)C | inactive |
| CSc1ccc(/C=N/n2c(C3CCCCC3)n[nH]c2=S)cc1 | inactive |
| NS(=O)(=O)c1ccc(N=Nc2ccc(=O)[nH]c2O)cc1 | inactive |
| O=C(O)c1cccc2c1Oc1ccccc1S2(=O)=O | inactive |
| CC(C)(C)CN1CCNC(=O)C1CC(=O)NCCc1ccccc1C(F)(F)F (stereo not given) | inactive |
| CCCCC1=CC2=CC(=O)C(C)(OC(=O)C3CCCC3)C(=O)C2=CO1 (stereo not given) | inactive |
| Cc1cccc(OCc2nc(C)cc(=O)[nH]2)c1 | inactive |
| OC(c1ccc(Cl)cc1)C(O)c1nc2ccccc2[nH]1 (stereo not given) | inactive |
| COc1ccc(NC(=O)c2cc(-c3ccco3)nc3ccccc23)cc1S(=O)(=O)N1CCOCC1 | inactive |
| COc1ccc(N(CC(=O)NCc2ccccc2C)S(=O)(=O)c2ccc(C)cc2)cc1OC | inactive |
| CCc1cccc(CC)c1-n1c(SCC(=O)N2CCCc3ccccc32)nc(O)cc1=O | inactive |

| SMILES | outcome |
| --- | --- |
| CCc1ccc(-c2nc(SCC(=O)NC3CCS(=O)(=O)C3)n[nH]2)cc1 (stereo not given) | inactive |
| O=C(CSc1ncnc2ccccc12)Nc1cccc(S(=O)(=O)N2CCOCC2)c1 | inactive |
| O=C(CCCCCCC(=O)NCc1ccccc1)NCc1ccccc1 | inactive |
| COc1ccccc1NC(=O)CN(Cc1ccco1)C(=O)c1cccs1 | inactive |
| CC1(C)Cc2c(cnn2-c2ccccc2)C(NC(=O)CCCN2CCCCC2=O)C1 (stereo not given) | inactive |
| CCOC(=O)c1ccc(CC(=O)c2ccc(O)c(O)c2O)o1 | inactive |
| O=C(NNC(=O)c1ccccc1F)c1cccc(-n2cccc2)c1 | inactive |
| Cc1ccc(C(=O)NNS(=O)(=O)c2ccc(F)cc2)cc1 | inactive |
| CN(C(=O)c1ccc(OC2CCN(S(=O)(=O)N(C)C)CC2)cc1)C1CCCCC1 | inactive |
| CCOC(=O)Cn1c(=O)c2c(nc3n2CCN3Cc2ccccc2)n(C)c1=O | inactive |
| O=C(Cc1ccc2c(c1)OCCO2)N1CCN(S(=O)(=O)c2cccs2)CC1 | inactive |
| COc1ccc(N2CCC(CNS(=O)(=O)c3cccc(C(F)(F)F)c3)C2)cc1 (stereo not given) | inactive |
| CN(C)/C=N/NC(=O)c1ccccc1Cl | inactive |
| C[C@H](NC(=O)OCc1ccccc1)C(=O)NNC(=O)[C@H](C)NC(=O)OCc1ccccc1 | inactive |
| COC(=O)c1ccc(COc2ccc(/C=N/Nc3cccc(C(=O)O)c3)cc2)cc1 | inactive |
| O=c1cc(OCc2ccccc2)cc[nH]1 | inactive |
| O=C(Nc1ccc(COc2ccccc2)cc1)Oc1ccccc1N1CCOCC1 | inactive |
| CCN(CC(=O)Nc1c(F)cccc1F)C(=O)c1cccc(-n2cccc2)c1 | inactive |
| CCCCC1=CC2=C(c3ccco3)C(=O)C(C)(OC(=O)c3ccc(OC)cc3)C(=O)C2=CN1CCCCO (stereo not given) | inactive |
| CC(=O)Nc1ccc(C=C(C#N)c2ccc(C)cc2)cc1 | inactive |
| CCOc1ccc(CCNC(=O)C2CC(C)=CCC2C(=O)O)cc1OCC (stereo not given) | inactive |
| CCCCc1cc(=O)oc2cc(OCC(=O)N(CC)CC)c(Cl)cc12 | inactive |

| SMILES | outcome |
| --- | --- |
| C[C@H](NC(=O)NCc1cccs1)C(=O)O | inactive |
| CSc1cccc(NC(=O)C(C)C)c1 | inactive |
| CCOC(=O)c1cc2c(c(CCO)n1)[C@H](CCO)N(S(=O)(=O)C(C)(C)C)C2 | inactive |
| Cc1oc(/N=C/c2cccc3ccccc23)c(C#N)c1C | inactive |
| CCN1CCN(Cc2cc(=O)oc3ccc(C)cc23)CC1 | inactive |
| COC(=O)C(Cc1c[nH]c2ccccc12)NC(=O)C(C)C (stereo not given) | inactive |
| Cc1ccc(NC(=O)C(C)Sc2nc3nc(C)cc(C)n3n2)cc1 (stereo not given) | inactive |
| O=S(=O)(c1ccc2nc(-c3ccco3)c(-c3ccco3)nc2c1)N1CCOCC1 | inactive |
| Cc1ccc(CNC(=O)CN(c2cccc([N+](=O)[O-])c2)S(C)(=O)=O)cc1 | inactive |
| CC(NC(=O)C(NS(=O)(=O)c1cccs1)C(C)C)c1ccc(S(N)(=O)=O)cc1 (stereo not given) | inactive |
| Cc1cc(=O)nc2c3ccccc3n(C(C)C(=O)NCCC(C)C)n12 (stereo not given) | inactive |
| Cc1cc(C)cc(N(CCC#N)C(=O)CSc2nc3nc(C)cc(C)n3n2)c1 | inactive |
| Cc1ccc(OCc2ccc(C(=O)NN)o2)cc1C | inactive |
| Cc1c(NC(=O)COC(=O)c2ccccc2Cl)c(=O)n(-c2ccccc2)n1C | inactive |
| NC(=O)c1ccc(NC(=O)CSc2nc3ccccc3c(=O)n2CCCN2CCOCC2)cc1 | inactive |
| O=C(NC1CCCCC1)C(c1ccc(Cl)cc1)N(C(=O)c1ccccn1)c1cccnc1 (stereo not given) | inactive |
| Cc1ccccc1Cn1cc(NC(=O)c2cc(C3CC3)on2)cn1 | inactive |
| O=C(c1cccc(S(=O)(=O)N2CCCC2)c1)N1CCOCC1 | inactive |
| COc1ccc(NC(=S)N(CCCN2CCCC2)Cc2ccco2)cc1 | inactive |
| CCOC(=O)C1(Cc2ccc(OC)cc2)CCN(C(=O)c2cccc3nccnc23)CC1 | inactive |
| CCOc1ccc(-n2c(C)nc(O)c2N=Nc2ccccc2)cc1 | inactive |
| COc1cccc(NC(=O)Nc2nnc(N3C(C)CCCC3C)s2)c1 (stereo not given) | inactive |
